From paper PMC4336329 (PLoS ONE, 2015)
The campaign covered roughly 310,000 compounds. About 14,000 (4.5%) showed an effect of 50% or more. The effect is printed as a negative number. The entries come from a sample that favours strong results as a whole.

target: human ether-à-go-go-related gene (hERG) potassium channel (human, UniProt Q12809); assay: primary screen, population patch clamp on CHO cells stably expressing hERG; higher = less effect of the substance
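Note: peak tail current of the secondary pulse compared with the same well before compound.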

human ether-à-go-go-related gene (hERG) potassium channel, sequence (Q12809 whole entry, looked up): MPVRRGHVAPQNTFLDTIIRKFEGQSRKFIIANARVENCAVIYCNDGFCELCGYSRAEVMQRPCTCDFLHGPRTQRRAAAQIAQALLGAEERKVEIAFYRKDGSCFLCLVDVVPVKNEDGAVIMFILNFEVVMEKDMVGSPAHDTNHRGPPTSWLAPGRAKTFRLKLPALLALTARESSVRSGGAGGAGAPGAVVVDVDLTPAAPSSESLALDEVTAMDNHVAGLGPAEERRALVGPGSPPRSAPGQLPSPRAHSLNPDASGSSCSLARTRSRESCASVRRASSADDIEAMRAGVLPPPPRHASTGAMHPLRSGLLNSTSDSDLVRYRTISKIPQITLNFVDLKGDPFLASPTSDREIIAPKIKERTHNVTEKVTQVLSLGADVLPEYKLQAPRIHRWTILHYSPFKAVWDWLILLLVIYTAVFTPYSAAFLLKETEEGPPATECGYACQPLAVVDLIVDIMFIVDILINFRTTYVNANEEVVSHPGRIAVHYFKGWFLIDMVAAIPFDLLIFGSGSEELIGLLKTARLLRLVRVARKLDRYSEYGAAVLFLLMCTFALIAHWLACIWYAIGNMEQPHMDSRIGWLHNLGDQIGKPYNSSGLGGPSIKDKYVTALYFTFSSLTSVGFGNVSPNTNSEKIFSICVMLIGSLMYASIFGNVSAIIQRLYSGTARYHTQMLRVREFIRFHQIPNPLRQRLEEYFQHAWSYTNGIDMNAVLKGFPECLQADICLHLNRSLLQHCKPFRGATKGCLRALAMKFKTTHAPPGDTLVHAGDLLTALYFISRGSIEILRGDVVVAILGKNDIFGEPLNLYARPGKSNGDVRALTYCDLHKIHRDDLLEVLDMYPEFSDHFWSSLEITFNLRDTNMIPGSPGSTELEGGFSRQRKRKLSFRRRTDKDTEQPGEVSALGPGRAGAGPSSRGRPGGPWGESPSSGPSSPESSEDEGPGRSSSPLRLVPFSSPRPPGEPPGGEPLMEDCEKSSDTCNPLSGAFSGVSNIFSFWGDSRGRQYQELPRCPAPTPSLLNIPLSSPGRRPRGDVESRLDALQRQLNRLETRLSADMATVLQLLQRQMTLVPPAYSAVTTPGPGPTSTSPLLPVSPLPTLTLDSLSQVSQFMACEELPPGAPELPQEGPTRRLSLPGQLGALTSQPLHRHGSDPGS

Structure (SMILES) | hERG current change (%, negative = inhibition) at 10uM
COc1ccc(OC)c(CN2CCSCC2)c1 | 9.69%
CC(=O)c1cnc2cc(-c3ccc(C)cc3)nn2c1C | -4.26%
CC(=O)Nc1ccc(NC(=O)C2CC(=O)Nc3nc4ccccc4n32)cc1 (stereo not drawn) | 24.6%
O=S(=O)(c1ccccc1)c1nc(-c2cccs2)oc1NCc1cccnc1 | -50.5%
O=C(c1cccc(S(=O)(=O)N2CCN(c3ccc(F)cc3)CC2)c1)N1CCCCCCC1 | -45.2%
CCCCNCC1C(Oc2ccc(Cl)cc2)C(=O)N1c1ccccc1C.Cl (stereo not drawn) | -65.9%
O=C(Nc1ccc(S(=O)(=O)Nc2nccs2)cc1)c1cc(-c2ccncc2)nc2ccccc12 | 10.1%
Cc1occc1C(=O)NNS(=O)(=O)c1ccc(Cl)cc1 | 7.64%
O=C(COC(=O)c1cc([N+](=O)[O-])ccc1N1CCOCC1)NCCc1ccccc1 | -45.4%
O=C(c1cc2ccccc2o1)N1CCN=C1SCc1cccc(F)c1 | -7.82%
O=C(NC1CCS(=O)(=O)C1)c1ccc(S(=O)(=O)N2CCCC2)cc1 (stereo not drawn) | 9.83%
O=C(Oc1ccc(N(C(=O)c2ccncc2)S(=O)(=O)c2cccs2)cc1)c1ccncc1 | 3.77%
Cc1cccc(Cn2c(=O)c3c(nc4n3CCN4Cc3ccco3)n(C)c2=O)c1 | -52.2%
C[C@@H]1C=C[C@](Cc2ccccc2)(C(=O)NCCc2c[nH]c3ccccc23)N1C(=O)c1ccccc1 | -7.94%
CC(NC(=O)c1ccccc1SCC(=O)N1CCCC1)c1ccccc1 (stereo not drawn) | -26.1%
CC(C)N1C(=O)CC(Nc2ccc(N3CCOCC3)cc2)C1=O (stereo not drawn) | 2.64%
Cc1cc(C)cc(N(CC(=O)NCc2ccc(F)cc2)C(=O)CCC(=O)Nc2ccccn2)c1 | 18.7%
Cc1cccc(NC(=O)c2cc([N+](=O)[O-])ccc2N2CCN(C)CC2)c1 | -61.9%
O=c1c(Cl)c(N2CCOCC2)cnn1-c1ncc(C(F)(F)F)cc1Cl | 5.44%
Cc1ccccc1NC(=S)N(CCCN1CCCCC1)Cc1ccco1 | -45.4%
CC(C)OCC(O)CN1CCN(CC(O)COc2ccc3c(c2)OCO3)CC1 (stereo not drawn) | -33.3%
CN(C)c1ccc(C(CC(=O)O)NC(=O)c2ccc(Cl)cc2)cc1 (stereo not drawn) | -9.38%
CC(=O)Nc1c(C(=O)C2CC2)oc2ccccc12 | -7%
CCC(C)NC(=O)CCc1nc2ccccc2n1-c1ccccc1 (stereo not drawn) | 2.77%
Cc1ccc(-c2cc(C(=O)N3CCN(c4ncccn4)CC3)c3ccccc3n2)cc1 | -40.9%
CC(=O)Nc1ccc(S(=O)(=O)N2CCC(C(=O)N[C@@H](C)C(=O)NC3CCCC3)CC2)cc1 | 35.3%
CCC1Oc2ccccc2N(CC(=O)NCCCN2CCN(CC)CC2)C1=O (stereo not drawn) | 2.97%

Structure (SMILES) | hERG current change (%, negative = inhibition) at 10uM
O=C(/C=C/c1ccc2c(c1)OCO2)Nc1cc(S(=O)(=O)N2CCOCC2)ccc1N1CCOCC1 | -55.9%
CC(C)OCCCNC(=O)CN1CCN(Cc2ccc(Cl)cc2)C1=O | 11.6%
O=C(O)c1cccc(S(=O)(=O)N2CCCC(c3nc4c(nnn4Cc4ccc(F)cc4)c(=O)[nH]3)C2)c1 (stereo not drawn) | -15.3%
COc1ccc(C(=O)CC(=O)C(=O)NCCc2cccc(C)c2)cc1 | 7.31%
C=CCN1CC(C(=O)N2CCC(Cc3ccc(Cl)cc3)(C(=O)OCC)CC2)CC1=O (stereo not drawn) | -72.4%
CN(c1ccccc1)S(=O)(=O)c1ccc(Cl)c(C(=O)OCC(=O)NCc2ccco2)c1 | -25%
Cc1ccc(C(=O)N2CCN(c3ccccn3)CC2)cc1 | -14.3%
Cc1cc(C)nc(SC2CCOC2=O)n1 (stereo not drawn) | 0.669%
CCCn1c(C)cc(C(=O)Cn2nnc3ccccc3c2=O)c1C | -34.7%
CCN1CCN(Cc2ccc(NC(=O)Nc3ccc(OC)cc3)cc2)CC1 | -7.9%
CCCCS(=O)CC(COc1ccc(Cl)cc1)OC(=O)c1ccccc1 (stereo not drawn) | -56.3%
Fc1ccc(N2N=C(c3cccs3)CC2c2ccccc2)cc1 (stereo not drawn) | 8.89%
Cc1cccc(NC(=O)N2C3CCCC2CC(NC(=O)C(C)(C)C)C3)c1 (stereo not drawn) | 1.47%
Cc1ccc(C(O)(C(=O)NNS(=O)(=O)c2ccc(C)cc2)c2ccc(C)cc2)cc1 | -5.55%
CCN1CCN(CC(=O)c2c(C)n(Cc3ccccc3)c3ccc(OC)cc23)CC1 | -41.3%
O=C(Nc1ccccc1N1CCOCC1)c1ccc(S(=O)(=O)NCc2ccco2)cc1 | -15.7%
CN(C(=O)c1ccc(OC2CCN(Cc3ccccn3)CC2)cc1)C1CCCCC1 | -9.82%
CCN1CCN(C(c2cccs2)C(C)NC(=S)Nc2cccc(C)c2C)CC1 (stereo not drawn) | -72.9%
O=C(Nc1ccc([N+](=O)[O-])cc1)C1COc2ccccc2O1 (stereo not drawn) | 0.793%
Cc1nn(C)c2ncc(C(N)=O)c(Oc3ccc(Cl)cc3)c12 | 7.24%
O=C(c1cccc(C(=O)N2CCN(c3ccccc3F)CC2)n1)N1CCN(c2ccccc2F)CC1 | -28.3%
Cc1c(Cl)c([N+](=O)[O-])nn1CCCC(=O)Nc1c(Cl)cccc1Cl | -8.29%
CN1CCc2nc(SCCOc3ccccc3)c(C#N)cc2C1 | -66.3%
O=C(CN1CCN(CC(=O)Nc2ccc(F)cc2)CC1)NCC1(N2CCOCC2)CCCCC1 | -73.4%
CCN(CC)S(=O)(=O)c1cccc(-c2nnc(SCC(=O)NC)n2CCc2ccccc2)c1 | -27.3%
CC1(c2ccccc2)NC(=O)N(CC(=O)N2CCN(S(=O)(=O)c3cccc([N+](=O)[O-])c3)CC2)C1=O (stereo not drawn) | 5.57%
COC(=O)c1cc(NC(=O)c2nccnc2C(=O)O)cc(C(=O)OC)c1 | 13.8%
